Compound activity from PubChem.
Only some compounds are listed: those with a hit (about 2.2% of all), similar ones and a draw of the others.
MmCpn inh: inhibitors of Methanococcus maripaludis chaperonin TRiC (MmCpn); purified Mm-Cpn ATPase, ADP Transcreener TR-FRET; Potency, µM (doses to about 76.9 µM), inactives show top-dose activity, negative = inhibition, actives largely listed as inhibitors; 0.031% of 330,000 active; AID 504842; note: potency is the fitted concentration of half-maximal effect; % is set by controls: 0 for no effect and ±100 for the full control effect; nearly all actives have a fitted effect of over 80% in size
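ATPase turnover read by TR-FRET ADP competition (Eu cryptate antibody/ADP-d2, 665/590 nm): 10uM ATP final, 25nM Mm-CPN final, 30 min 37degC after 10-min compound preincubation, pH 7.4 Tris/KCl/MgCl2/DTT buffer.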
uPA surface inh: inhibitors of cell surface uPA generation; cell surface uPA generation assay, qHTS; Potency, µM (titrated, usually from 38.3 µM), for the others: at the highest dose activity change, negative = inhibition, hits mostly inhibitors; 0.31% of 330,000 active; active = well fitted inhibition curve with a large enough effect; inconclusive = small, poorly fitted or top-dose-only effect; inactive = no such curve, though single readings can be large or run the other way; tested in mouse RAW 264.7 cells; note: potency is the fitted concentration of half-maximal effect; % is set by controls: 0 for no effect and ±100 for the full control effect; nearly all actives have a fitted effect of over 55% in size
GLP-1R inv ag: inverse agonists of human GLP-1 receptor | P43220 | HEK293 GLP-1R CRE-luciferase, luminescence, 24 h; GLP-1R form is constitutively active | Potency, µM (titrated, usually from 38.3 µM), inactives show at the highest dose activity change, negative = inhibition, actives largely listed as inhibitors | 1.6% of 410,000 active | AID 624417; note: potency is the fitted concentration of half-maximal effect; % is set by controls: 0 for no effect and ±100 for the full control effect; nearly all actives have a fitted effect of over 55% in size
Target sequence (P43220 whole entry, looked up): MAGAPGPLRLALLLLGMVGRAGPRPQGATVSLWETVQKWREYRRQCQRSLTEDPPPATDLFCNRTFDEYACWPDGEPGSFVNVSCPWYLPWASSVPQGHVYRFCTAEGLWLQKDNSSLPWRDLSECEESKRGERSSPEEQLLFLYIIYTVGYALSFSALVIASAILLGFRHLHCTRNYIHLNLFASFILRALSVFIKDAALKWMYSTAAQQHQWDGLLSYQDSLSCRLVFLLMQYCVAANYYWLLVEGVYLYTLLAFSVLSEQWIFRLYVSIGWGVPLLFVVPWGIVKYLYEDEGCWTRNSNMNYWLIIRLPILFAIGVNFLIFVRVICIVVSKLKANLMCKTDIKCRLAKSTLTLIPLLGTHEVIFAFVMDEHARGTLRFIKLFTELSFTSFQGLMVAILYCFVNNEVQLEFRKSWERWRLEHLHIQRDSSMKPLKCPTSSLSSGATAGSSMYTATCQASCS
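Readout was luciferase luminescence, measured 12 min after detection reagent at room temperature. Beforehand, GLP-1R reporter HEK293 cells had sat 12 h, then received compounds for 24 hr at 37 deg C.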
CCT modulator: changes cytosolic chaperonin activity. purified chaperonin ATPase assay, HTRF ADP detection, 30 min. activity change, % (test concentration not listed), hits read low. 0.3% of 360,000 active. AID 651819; in the data active = activity change below about -30%; note: % is set by controls: 0 for no effect and ±100 for the full control effect
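First, chaperonin was dispensed at 40 nM or 20 nM final depending on batch activity. Next, compounds were pinned at 76 uM and ATP added at 10 uM. After 30 min at 37 °C, ADP detection reagents ran 30 min at ambient temperature.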
GLP-1R agonist: agonists of human GLP-1 receptor; P43220; HEK293 GLP-1R CRE-luciferase, luminescence, 4-6 h; cells express a hypersensitive GLP-1R form; Potency, µM (highest dose often 45.6 µM), inactives show at the top dose activation, most hits filed as activators; 0.007% of 380,000 active; AID 624172; note: potency is the fitted concentration of half-maximal effect; % of control where 0% means no effect
GLP1R cytotox: cytotoxicity counter-screen for GLP-1 receptor inverse agonists | 0.13% of 410,000 active | Potency, µM (series often up to 38.3 µM), for inactives: at the highest dose activity change, negative = inhibition, usual class: inhibitors | HEK293 cAMP-luciferase reporter cells, luminescence, 24 h;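 note: loss of luciferase light is scored as toxicity; potency is the fitted concentration of half-maximal effect; % is set by controls: 0 for no effect and ±100 for the full control effect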
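To flag toxic compounds, the library was rerun on cells for 24 hr at 37 deg C and 5% CO2. Viability-linked luminescence was captured 12 min after adding luciferase detection reagent.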
* = called active by the depositor. Unless noted, calls come from the whole dose curve; as a rule, active = well fitted curve in the direction sought with a large enough effect; inconclusive = small, poorly fitted or top-dose-only effect, or another doubt; inactive = no such curve, though single readings can be large; an effect the other way counts as inactive or inconclusive.

For CCOc1ccc(NC(=O)CC2C(=O)N(c3cccc(C)c3)C(=O)N2Cc2cccnc2)cc1 (centres undefined) the results were GLP-1R inv ag -9.8% and GLP1R cytotox -1.1%.
`Cc1cc(N2CCN(C)CC2)nc(-c2ccccc2O)n1` gave MmCpn inh 0.2%, uPA surface inh -13.5%, GLP-1R inv ag 3.98µM*, CCT modulator -1.9, GLP-1R agonist 15.0% and GLP1R cytotox 0.0%.
CC1=NN(C(=O)COc2ccc(C)c(C)c2)C(O)(c2ccc(Cl)cc2)C1 (centres undefined) was read as MmCpn inh 0.7%, uPA surface inh -4.3%, GLP-1R inv ag 12.6µM*, CCT modulator -3.6, GLP-1R agonist 7.0% and GLP1R cytotox -12.7%.
For CCOc1ccc(CNC(=O)C2CCCN(c3nc4c(C)cc(C)cc4s3)C2)cc1 (centres undefined) the results were GLP-1R inv ag 9.4% and GLP1R cytotox 3.0%.
`COc1ccc(-c2cc(C(=O)Nc3c(C)nn(Cc4ccc(F)cc4)c3C)no2)cc1OC` gave GLP-1R inv ag 1.8% and GLP1R cytotox -9.7%.
For O=C(Nc1c(-c2ccccc2)nc2ccccn12)c1ccc(Br)cc1 the results were GLP-1R inv ag 11.2µM*, GLP-1R agonist -0.2% and GLP1R cytotox -25.3%.
Screening CCOC(=O)c1ccc(-c2c(-c3ccccc3OC)sc3cc4c(cc23)OCO4)cc1F returned MmCpn inh inconclusive, uPA surface inh 5.62µM*, GLP-1R inv ag inconclusive, CCT modulator 1.2, GLP-1R agonist -1.0% and GLP1R cytotox 19.1%.
For Cn1cc(C(=O)O)c(=O)c2cc(S(=O)(=O)N3CCCCC3)ccc21 the results were GLP-1R inv ag inconclusive and GLP1R cytotox -6.5%.
For Cc1ccc(C)c(S(=O)(=O)/N=C(/Nc2ccccc2)c2ccccc2)c1 the results were MmCpn inh 2.4%, uPA surface inh 2.1%, GLP-1R inv ag 10µM*, CCT modulator -2.2, GLP-1R agonist 12.1% and GLP1R cytotox -2.3%.
`CC(C)(C)c1ccc(C(=O)NC(=S)Nc2nc3c(s2)CCCC3)cc1` gave MmCpn inh 0.8%, uPA surface inh 6.9%, GLP-1R inv ag inconclusive, CCT modulator -4.6, GLP-1R agonist 1.9% and GLP1R cytotox -15.8%.
`O=C(Nc1cccc(F)c1)c1cccnc1NCCc1ccccc1` gave MmCpn inh -0.6%, uPA surface inh 0.3%, GLP-1R inv ag 10µM*, CCT modulator -1.1, GLP-1R agonist 17.1% and GLP1R cytotox -3.6%.
`O=C(c1cccc(Cl)c1)N1CCC(=O)N(C(COCc2cccc(Cl)c2)Cc2ccccc2)CC1` (centres undefined) gave MmCpn inh 0.2%, uPA surface inh inconclusive, GLP-1R inv ag 4.3%, CCT modulator -1.4, GLP-1R agonist 9.9% and GLP1R cytotox -5.4%.
For CCOCCSc1c(C)cnc2c1c(=O)n(C)c(=O)n2C the results were GLP-1R inv ag -14.5% and GLP1R cytotox 5.2%.
Screening C=CCNC(=O)c1c(CSc2ccc(Cl)cc2)noc1C(=O)NCc1ccccc1 returned uPA surface inh inconclusive, GLP-1R inv ag 7.94µM*, CCT modulator 2.5, GLP-1R agonist 1.9% and GLP1R cytotox 2.5%.
Screening O=C(Nc1ccccc1Cc1ccccc1)c1oc2ccccc2c1COc1ccccc1 returned MmCpn inh -0.1%, uPA surface inh 2.7%, GLP-1R inv ag 4.47µM*, CCT modulator 1.0, GLP-1R agonist -4.6% and GLP1R cytotox 77.9%.
CC(C)c1ccc(NC(=O)c2cc3c(=O)oc4ccccc4c3s2)cc1 was read as GLP-1R inv ag 8.2% and GLP1R cytotox -0.9%.
